About 2,800 (6%) of roughly 47,000 compounds were called active. Cut-off read from the data, not from the text of the source: active = z-score above about 3 (passing the limit was not always enough); inactive = the rest. The full list was thinned out, with actives kept by preference.
What follows are compounds tested against Endoribonuclease Dicer (Homo sapiens) (UniProt Q9UPY3) (assay: Dicer cleavage of pre-miR-21 blockers – biochemical, cat-ELCCA, chemiluminescence, primary screen (AID 1347074;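 note: plate controls were vehicle for no effect and no enzyme for full effect; higher signal means more uncleaved substrate so more Dicer inhibition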)). Details: cat-ELCCA pre-miR-21 Dicer processing, at 25 µM, stronger effect = higher value.
Endoribonuclease Dicer (Homo sapiens), sequence (Q9UPY3 whole entry, looked up): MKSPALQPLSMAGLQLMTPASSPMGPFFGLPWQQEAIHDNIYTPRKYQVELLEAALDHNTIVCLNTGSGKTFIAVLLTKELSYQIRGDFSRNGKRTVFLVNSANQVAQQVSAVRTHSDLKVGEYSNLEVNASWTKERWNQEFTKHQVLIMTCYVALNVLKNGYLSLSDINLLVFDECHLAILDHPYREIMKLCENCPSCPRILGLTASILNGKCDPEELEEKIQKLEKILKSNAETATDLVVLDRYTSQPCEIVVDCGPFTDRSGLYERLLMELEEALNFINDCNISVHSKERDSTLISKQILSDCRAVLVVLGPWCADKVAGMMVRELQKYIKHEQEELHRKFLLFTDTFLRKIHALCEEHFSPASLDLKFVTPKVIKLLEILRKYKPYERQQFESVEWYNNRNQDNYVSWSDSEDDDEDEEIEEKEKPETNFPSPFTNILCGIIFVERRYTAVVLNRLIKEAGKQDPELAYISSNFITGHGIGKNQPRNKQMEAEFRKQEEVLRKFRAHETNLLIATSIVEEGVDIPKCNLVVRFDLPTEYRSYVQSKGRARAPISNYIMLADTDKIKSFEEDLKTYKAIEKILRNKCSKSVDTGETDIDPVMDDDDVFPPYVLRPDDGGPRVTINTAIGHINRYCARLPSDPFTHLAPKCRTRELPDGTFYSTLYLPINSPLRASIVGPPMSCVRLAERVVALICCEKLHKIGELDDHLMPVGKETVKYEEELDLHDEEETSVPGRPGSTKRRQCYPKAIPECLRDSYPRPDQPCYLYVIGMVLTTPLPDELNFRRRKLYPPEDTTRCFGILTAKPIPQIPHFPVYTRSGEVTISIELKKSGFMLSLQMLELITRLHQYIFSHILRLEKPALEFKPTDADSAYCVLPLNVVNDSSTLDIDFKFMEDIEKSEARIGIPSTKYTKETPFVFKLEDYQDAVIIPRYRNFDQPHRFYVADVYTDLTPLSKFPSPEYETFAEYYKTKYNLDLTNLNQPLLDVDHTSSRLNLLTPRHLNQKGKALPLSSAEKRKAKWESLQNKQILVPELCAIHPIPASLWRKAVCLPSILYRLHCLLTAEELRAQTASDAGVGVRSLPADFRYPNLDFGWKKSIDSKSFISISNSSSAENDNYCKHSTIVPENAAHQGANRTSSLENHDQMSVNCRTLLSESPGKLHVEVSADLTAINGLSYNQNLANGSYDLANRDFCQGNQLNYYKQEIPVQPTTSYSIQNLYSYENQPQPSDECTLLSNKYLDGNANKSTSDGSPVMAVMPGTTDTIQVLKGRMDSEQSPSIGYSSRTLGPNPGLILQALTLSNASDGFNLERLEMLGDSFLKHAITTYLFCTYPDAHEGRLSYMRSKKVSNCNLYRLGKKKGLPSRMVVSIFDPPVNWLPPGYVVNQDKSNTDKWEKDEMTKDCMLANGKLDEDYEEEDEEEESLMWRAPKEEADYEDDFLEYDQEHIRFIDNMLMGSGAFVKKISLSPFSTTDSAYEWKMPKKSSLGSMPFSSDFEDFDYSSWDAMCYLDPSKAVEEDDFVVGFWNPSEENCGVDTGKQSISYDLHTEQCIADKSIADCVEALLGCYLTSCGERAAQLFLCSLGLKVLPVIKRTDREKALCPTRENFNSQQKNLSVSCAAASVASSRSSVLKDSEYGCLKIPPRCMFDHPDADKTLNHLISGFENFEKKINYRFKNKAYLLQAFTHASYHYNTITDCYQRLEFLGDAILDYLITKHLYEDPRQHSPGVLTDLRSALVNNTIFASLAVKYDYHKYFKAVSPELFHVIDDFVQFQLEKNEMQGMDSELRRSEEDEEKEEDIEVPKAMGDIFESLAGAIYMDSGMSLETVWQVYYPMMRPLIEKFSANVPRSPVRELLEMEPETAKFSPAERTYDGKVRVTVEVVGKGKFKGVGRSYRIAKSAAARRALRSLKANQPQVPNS

| SMILES | z-score |
| --- | --- |
| Cc1nc2ccccc2n1C1CC(=O)N(c2ccccc2)C1=O (centres undefined) | 0.3 (inactive) |
| N#Cc1cn(Cc2ccccc2Cl)c(=O)[nH]c1=O | 0.24 (inactive) |
| COC(=O)c1scc(C)c1NC(=O)C1=Cc2cc(Cl)ccc2OC1 | -0.31 (inactive) |
| O=C1c2cccc3cc(Br)cc(c23)C(=O)N1CCO | 2.14 (inactive) |
| NC(=O)C1CCN(C(=O)C2CC(c3ccc(Cl)cc3)=NO2)CC1 (centres undefined) | -1.13 (inactive) |
| C=C1c2c(Cl)ccc(O)c2C(O)=C2C(=O)[C@]3(O)C(O)=C(C(N)=O)C(=O)[C@@H](N(C)C)[C@@H]3[C@@H](O)C12 (some centres undefined) | 15.5 (active) |
| Cc1ccc(O)c(-c2cnc3ccccc3n2)c1 | -1.69 (inactive) |
| CCc1[nH]nc2c1C(c1ccc(OC)c(OC)c1)C(C#N)=C(N)O2 (centres undefined) | -3.59 (inactive) |
| CCOc1ccc(NS(=O)(=O)c2ccc(Cl)cc2)cc1 | 0.5 (inactive) |
| CC12c3ccccc3C(c3ccccc31)C1C(=O)N(c3ccc(C(=O)O)cc3)C(=O)C12 (centres undefined) | 0.79 (inactive) |
| Cc1ncc([N+](=O)[O-])n1CCOC(=O)c1ccc(Br)cc1 | -0.13 (inactive) |
| COc1cc2c(cc1OC)C(C)N(Cc1cc(C)c(O)c(C)c1)CC2 (centres undefined) | -0.23 (inactive) |
| CC(C)OC(=O)Cn1nc(C(F)(F)F)c2c1CCCC2 | 0.31 (inactive) |
| Cn1c(N2CCCCC2)nc2c1c(=O)n(Cc1ccc(Cl)cc1Cl)c(=O)n2C | -1.04 (inactive) |
| Cc1ccc(Sc2nc3ccc(Cl)cc3s2)cc1 | -1.81 (inactive) |
| O=C(CSc1nc2c(c(C(F)(F)F)n1)CCc1ccccc1-2)NCc1cccnc1 | 2.31 (inactive) |
| CCOC(=O)c1c(C)oc2ccc(OCc3ccc(C(=O)OC)cc3)cc12 | 0.32 (inactive) |
| Cc1ccnc(NC(c2ccc(O)cc2)c2ccc3ccc(C)nc3c2O)c1 (centres undefined) | 4.59 (active) |
| O=C(Nc1cccc(C(F)(F)F)c1)Nc1ccccc1SCc1ccc(Cl)cc1 | -1.32 (inactive) |
| CC1(C)CC(=O)C=C(Nc2cc(-c3ccc(Cl)cc3)[nH]n2)C1 | 2.1 (inactive) |
| CN(C)/C=C1\C(=O)c2ccc(Cl)cc2N(Cc2c(F)cccc2Cl)S1(=O)=O | -0.82 (inactive) |
| Cn1c(C(=O)O)ccc1S(=O)(=O)N(Cc1ccccc1)Cc1ccccc1 | -0.36 (inactive) |

| SMILES | z-score |
| --- | --- |
| CNNC(=S)Nc1ccc(F)c(C)c1 | 1.79 (inactive) |
| O=C1c2ccc3c4c(ccc(c24)C(=O)N1c1ccccc1)C(=O)N(c1ccccc1)C3=O | -0.71 (inactive) |
| CCOc1ccc(S(=O)(=O)n2ccnc2)c2ccccc12 | 3.38 (active) |
| Cc1ccc(OS(=O)(=O)c2ccc(F)cc2)c([N+](=O)[O-])n1 | -1.06 (inactive) |
| O=C1OC2(CCCCC2)OC1c1ccccc1 (centres undefined) | 3.75 (active) |
| O=C(O)C1CC(=O)N(Cc2ccccc2Cl)C1 (centres undefined) | -1.02 (inactive) |
| CSc1sc(C(=O)NNC(=S)Nc2ccccc2Cl)c2c1C(O)CCC2 (centres undefined) | 6.52 (active) |
| COC(=O)C1=C(C)NC2=C(C(=O)CC(c3ccccc3)C2)C1c1ccc(C)cc1 (centres undefined) | 0.18 (inactive) |
| CCCc1cc(-c2n[nH]c(C)c2-c2ccc3c(c2)OCCO3)c(O)cc1O | 7.51 (active) |
| COC(=O)C1=C(C)NC2=C(C(=O)CC(C)(C)C2)C1c1cc(Cl)c(O)c(OC)c1 (centres undefined) | 3.12 (inactive) |
| CCCCn1nnc2sc3c(c2c1=O)CCCC3 | -0.96 (inactive) |
| Cc1nc2cc(CO)ccc2n1-c1ccccc1 | -1.15 (inactive) |
| Cc1c(C)c(C)c(CSCC(=O)N/N=C/C=C/c2ccccc2)c(C)c1C | 1.61 (inactive) |
| COc1cc2c(cc1OC)C(c1ccccc1)=NC(C)(C)C2 | 0.36 (inactive) |
| Cc1cn(C(=O)Nc2ccccc2)nc1-c1cccs1 | 1.17 (inactive) |
| CCN(C(=S)Nc1c(C)cccc1C)c1ccccc1 | 3.03 (active) |
| Cc1ccc(N=C2SC3(CC3)C(=O)N2c2ccc(C)cc2)cc1 | 0.49 (inactive) |
| COc1ccc(C2CC(=O)C3=C(C2)Nc2ccccc2NC3c2cc(F)ccc2F)cc1 (centres undefined) | 3.99 (active) |
| COc1cccc(/C=N/NC(=S)Nc2cc(C(F)(F)F)cc(C(F)(F)F)c2)c1O | 5.84 (active) |
| O=C(CC1(O)C(=O)N(CCc2ccccc2)c2ccccc21)c1cccc(-n2cccc2)c1 (centres undefined) | -0.51 (inactive) |
| Cc1cc(C)cc(N2CC(C)Cn3c2nc2c3c(=O)n(CC(=O)O)c(=O)n2C)c1 (centres undefined) | -0.04 (inactive) |
| N#Cc1ccc(N2CCN(C(=O)c3cc(-c4ccc(Cl)cc4)oc3C(F)(F)F)CC2)cc1 | 0.32 (inactive) |
